Measurements as given in PubChem BioAssay (Tox21).
Records with an inconclusive call do not appear. Active and inactive are the calls of the source. Unless noted, calls come from the whole dose curve.

Biological target: Acetylcholinesterase (Homo sapiens) (UniProt P22303)
Test: Acetylcholinesterase (AChE) small molecule antagonists: enzyme-based qHTS assay with human liver microsomes (AID 1347399); note: nearly all actives have a fitted effect of over 60% in size
Conditions: Potency: qHTS inhibition; outcome: qHTS inhibition; series mostly up to 115 µM; activity change, negative = inhibition: at the top concentration
Procedure, shortened: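 Recombinant human AChE (50 mU/mL in the enzyme mix) and human liver microsomes (0.25 mg/mL final) were preincubated with compound and NADPH (0.25 mg/mL final) for 30 min at 37 C. Acetylthiocholine/DTNB was then added; thiocholine was read colorimetrically after 10 min at room temperature.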
% is set by controls: 0 for no effect and ±100 for the full control effect.

Acetylcholinesterase (Homo sapiens), sequence (P22303 whole entry, looked up): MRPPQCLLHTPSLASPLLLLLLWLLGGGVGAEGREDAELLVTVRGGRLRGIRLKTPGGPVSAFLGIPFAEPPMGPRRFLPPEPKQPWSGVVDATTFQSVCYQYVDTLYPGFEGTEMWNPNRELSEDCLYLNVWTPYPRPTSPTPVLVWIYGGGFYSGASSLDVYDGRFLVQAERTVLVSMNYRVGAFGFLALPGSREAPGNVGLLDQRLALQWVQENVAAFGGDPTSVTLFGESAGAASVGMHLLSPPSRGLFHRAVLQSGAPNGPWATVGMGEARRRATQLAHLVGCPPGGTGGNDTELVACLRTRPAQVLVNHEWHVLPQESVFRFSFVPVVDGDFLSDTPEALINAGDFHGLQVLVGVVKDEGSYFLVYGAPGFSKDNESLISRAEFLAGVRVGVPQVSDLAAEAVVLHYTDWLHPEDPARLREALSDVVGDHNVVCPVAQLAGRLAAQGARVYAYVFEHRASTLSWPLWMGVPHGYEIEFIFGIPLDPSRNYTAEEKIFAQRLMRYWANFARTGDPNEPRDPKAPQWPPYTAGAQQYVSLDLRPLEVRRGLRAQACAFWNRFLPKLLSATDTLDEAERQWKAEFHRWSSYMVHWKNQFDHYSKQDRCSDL

Structure (SMILES)	activity change, negative = inhibition	Potency
O=C(NC(O)C(Cl)(Cl)Cl)NC(O)C(Cl)(Cl)Cl (stereo unspecified)	-0.295% [at 53 µM] (inactive)	–
CCCCS(=O)(=O)Cl	1.22% (inactive)	–
C[C@]12C=CC(=O)C=C1CC[C@@H]1[C@@H]2CC[C@@]2(C)[C@H]1CC[C@]2(C)O	-1.33% [at 53 µM] (inactive)	–
O=c1[nH]c2ccccc2o1	-0.568% (inactive)	–
CCN(CCO)CCn1c(Cc2ccccc2)nc2c1c(=O)n(C)c(=O)n2C	-0.667% [at 53 µM] (inactive)	–
CCCCCCCC(=O)Cl	-0.65% (inactive)	–
O=C(O)c1c(Cl)ccc2cc(Cl)cnc12	0.242% (inactive)	–
c1cncc([C@@H]2CCCCN2)c1	-0.623% (inactive)	–
CC(C)(C)NC[C@H](O)c1ccc(O)cc1Cl	-1% [at 53 µM] (inactive)	–
NC1(c2ccccc2)CCCCC1	-2.51% (inactive)	–
CCN(CCO)CCO	-1.08% (inactive)	–
NNCc1ccccc1	0.21% (inactive)	–
C[C@H](N)C(=O)c1ccccc1	2.06% (inactive)	–
COC(=O)c1ccc(CBr)cc1	-4.04% (inactive)	–
CC1N=C(N)OC1c1ccccc1 (stereo unspecified)	1.92% (inactive)	–
CCN[C@@H](C)Cc1ccccc1	-0.764% (inactive)	–
CC(=O)CN(CC(C)=O)N=O	-0.0093% (inactive)	–

Structure (SMILES)	activity change, negative = inhibition	Potency
ClC1=C(Cl)C2(Cl)C(CBr)CC1(Cl)C2(Cl)Cl (stereo unspecified)	–	inactive
COc1ccc(C=O)cc1O	0.567% (inactive)	–
C=C1CC[C@@]2(O)[C@H]3Cc4ccc(O)c5c4[C@@]2(CCN3CC2CC2)[C@H]1O5	-1.9% [at 53 µM] (inactive)	–
C(COCC1CO1)OCC1CO1 (stereo unspecified)	-3.36% (inactive)	–
COP(=O)(O)OC	0.39% (inactive)	–
CCNc1nc(NCC)nc(SC)n1	-0.583% (inactive)	–
C[C@H](CN1CCOCC1)C(C(=O)N1CCCC1)(c1ccccc1)c1ccccc1	0.078% (inactive)	–
O=C(O)C(F)(F)C(F)(F)C(F)(F)C(F)(F)C(F)(F)C(F)(F)F	0.437% (inactive)	–
CCOC(=O)Nc1cccc(OC(=O)Nc2ccccc2)c1	0.387% (inactive)	–
BrCC1CO1 (stereo unspecified)	-0.082% (inactive)	–
COc1ccc(CN2CCNCC2)c(OC)c1OC	1.76% [at 53 µM] (inactive)	–
NNC(N)=O	0.341% (inactive)	–
[P]#[In]	0.153% (inactive)	–
O=C(O)CBr	-0.81% (inactive)	–
CCCC[N+](=O)[O-]	0.171% (inactive)	–
OCC(Cl)CCl (stereo unspecified)	0.998% (inactive)	–

Biological target: Cytochrome P450 2D6 (Homo sapiens) (UniProt P10635)
Test: Cytochrome P450 Family 2 Subfamily D Member 6 (CYP2D6) small molecule antagonists: luciferase reporter qHTS assay (AID 1671196; active = well fitted inhibition curve with a large enough effect in the repeat runs; note: nearly all actives have a fitted effect of over 50% in size; note: potency is the fitted concentration of half-maximal effect)
Conditions: P450-Glo CYP2D6 enzyme assay, luciferin luminescence, 1 h; series mostly up to 115 µM; activity change, negative = inhibition: at the top concentration
Procedure, shortened: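 Room-temperature luminescent CYP2D6 activity assay: compound preincubated 10 min with enzyme–substrate mix, NADPH-initiated reaction 1 h, detection reagent 20 min before reading.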

Cytochrome P450 2D6 (Homo sapiens), sequence (P10635 whole entry, looked up): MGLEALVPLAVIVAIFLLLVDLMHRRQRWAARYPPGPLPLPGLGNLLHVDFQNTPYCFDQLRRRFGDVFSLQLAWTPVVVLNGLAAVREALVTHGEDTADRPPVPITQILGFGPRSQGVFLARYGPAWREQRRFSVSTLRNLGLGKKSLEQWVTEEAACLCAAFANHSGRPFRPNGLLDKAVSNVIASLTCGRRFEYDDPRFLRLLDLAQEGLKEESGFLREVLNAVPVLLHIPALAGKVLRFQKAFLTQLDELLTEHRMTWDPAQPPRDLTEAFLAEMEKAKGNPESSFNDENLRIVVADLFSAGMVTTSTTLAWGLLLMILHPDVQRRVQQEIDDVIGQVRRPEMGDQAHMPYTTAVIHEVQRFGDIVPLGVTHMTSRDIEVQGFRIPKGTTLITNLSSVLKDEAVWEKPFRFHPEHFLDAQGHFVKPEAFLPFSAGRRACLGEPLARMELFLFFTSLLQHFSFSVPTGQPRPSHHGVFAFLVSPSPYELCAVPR

Structure (SMILES)	Potency	activity change, negative = inhibition
N#CC(Br)(Br)C(N)=O	71 µM (active)	–
O=C(NC(O)C(Cl)(Cl)Cl)NC(O)C(Cl)(Cl)Cl (stereo unspecified)	–	1.67% [at 53 µM] (inactive)
CCCCS(=O)(=O)Cl	–	-18% (inactive)
C[C@]12C=CC(=O)C=C1CC[C@@H]1[C@@H]2CC[C@@]2(C)[C@H]1CC[C@]2(C)O	–	-9.75% [at 53 µM] (inactive)
CCN(CCO)CCn1c(Cc2ccccc2)nc2c1c(=O)n(C)c(=O)n2C	–	-28.7% [at 53 µM] (inactive)
CCc1cc(OC)c(C[C@H](C)N)cc1OC	4.16 µM (active)	–
CCCCCCCC(=O)Cl	–	-20.8% (inactive)
O=C(O)c1c(Cl)ccc2cc(Cl)cnc12	–	-15.3% (inactive)
CC(C)(C)NC[C@H](O)c1ccc(O)cc1Cl	30.9 µM (active)	–
NC1(c2ccccc2)CCCCC1	31.4 µM (active)	–
CCN(CCO)CCO	–	-11.4% (inactive)
NNCc1ccccc1	11.5 µM (active)	–
C[C@H](N)C(=O)c1ccccc1	42.2 µM (active)	–
COC(=O)c1ccc(CBr)cc1	64 µM (active)	–
CC1N=C(N)OC1c1ccccc1 (stereo unspecified)	9.81 µM (active)	–
CCN[C@@H](C)Cc1ccccc1	6.28 µM (active)	–
CC(=O)CN(CC(C)=O)N=O	–	-12.2% (inactive)
ClC1=C(Cl)C2(Cl)C(CBr)CC1(Cl)C2(Cl)Cl (stereo unspecified)	inactive	–
COc1ccc(C=O)cc1O	–	0.903% (inactive)
C=C1CC[C@@]2(O)[C@H]3Cc4ccc(O)c5c4[C@@]2(CCN3CC2CC2)[C@H]1O5	2.19 µM (active)	–
CCNc1nc(NCC)nc(SC)n1	–	-12.9% (inactive)
C[C@H](CN1CCOCC1)C(C(=O)N1CCCC1)(c1ccccc1)c1ccccc1	43.3 µM (active)	–
O=C(O)C(F)(F)C(F)(F)C(F)(F)C(F)(F)C(F)(F)C(F)(F)F	–	-17.8% (inactive)
BrCC1CO1 (stereo unspecified)	–	-3.04% (inactive)
[P]#[In]	–	0.476% (inactive)
O=C(O)CBr	–	-25.6% (inactive)
CCCC[N+](=O)[O-]	–	-4.97% (inactive)
OCC(Cl)CCl (stereo unspecified)	–	-14.4% (inactive)
